TROY NFkB inh – inhibitors of TROY-dependent NF-kB signaling; Q293 LMP1-TROYcd NF-kB luciferase reporter, 4 h; inhibition, % at 10 µM; 360,000 tested, 0.98% active; AID 1347056;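 active means compounds whose plate-normalised and pattern-corrected inhibition of the luciferase reporter signal at the single screening dose is 50% or more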
HSF1 inhib – HSF1 inhibition. NIH3T3-HGL HSE-luciferase, MG132-induced, luminescence 8 h; active compounds read low. 300,000 tested, 0.77% active. activity change, negative = inhibition, % at 7.5 µM (by protocol). AID 2098;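 active means more than half of replicate wells show activity change below -50%, luminescence cut by over half; inconclusive means some wells, but at most half, below -50%; inactive means no replicate well below -50%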;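 further: luciferase reports HSF-1 transcriptional activity via heat shock element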
TWEAK-Fn14 inh – TWEAK-Fn14 signaling inhibition; TWEAK-stimulated Fn14 reporter cells, luciferase luminescence, 8 h; 360,000 tested, 2% active; AID 1159606; inhibition, % at 10 µM; in the data active means inhibition above about 50%
EBV LMP1 NFkB – Epstein-Barr LMP1 NF-kappaB reporter inhibition | 350,000 tested, 0.69% active | inhibition, % at 12.5 µM | LMP1-induced NF-kappaB luciferase reporter cells, luminescence; in the data active means inhibition above about 41%; inconclusive means no clear call, values can overlap the other calls
LGR2 inh – Drosophila LGR2 receptor signaling inhibition. HEK293 LGR2, CRE-luciferase, bursicon-stimulated, 4 h. inhibition, % at 9.99 µM. 380,000 tested, 0.35% active. AID 720647;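 active means drop in luminescence signal, shown as inhibition above about 50% in the replicate tests, limit read from the data, passing the limit was not always enough; inconclusive means probably only some replicates passing the limit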;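 further: agonist challenge used bursicon conditioned medium at about half maximal strength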
HSF-1 act – increases HSF-1 driven luciferase reporter signal. NIH3T3-HGL HSF-1 luciferase reporter, MG132, 8 h; 100% = twice DMSO control signal. AID 504408. 300,000 tested, 1.7% active. activation, % at 9 µM;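 active means mean replicate activation of at least 50% with a set share of replicates each reaching 50%; inconclusive means only one of those two conditions met; inactive means mean below 50% and too few replicates reaching it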
Hits are given with their value; 0 = inactive; ? = inconclusive; - = not tested or not shown; ! = not confirmed by another sample. Hits are enriched below; roughly 3.6% of the tested compounds scored in any of these assays.

SMILES	TROY NFkB inh	HSF1 inhib	TWEAK-Fn14 inh	EBV LMP1 NFkB	LGR2 inh	HSF-1 act
CC(C)(C)c1ccc(C(=O)n2cnc3ccccc32)cc1	64	0	78	0	0	0
CC(C)S(=O)(=O)c1csc(NC(=O)Nc2ccc(Cl)cc2)c1	0	0	0	0	-	77
COc1ccc(N2C(=O)CC(NNc3ncc(Cl)cc3Cl)C2=O)cc1 (configuration not stated)	0	-60	0	0	0	0
Cc1cccc(C)c1N1C(=O)CCC(C)(C)C1=O	0	0	0	49.8	0	0
CC(=O)Nc1cccc(-c2csc(N)n2)c1	0	0	0	0	0	0
CC(NC(=O)c1ccc(F)cc1)c1ccc2c(c1)CCCC2 (configuration not stated)	52.8	0	0	0	-	0
Fc1ccc(-n2cc(-c3ccccc3)c3c(N4CCOCC4)ncnc32)cc1	0	-52	0	0	0	0
Cc1nc(Nc2nc3ccccc3o2)nc2c1CCC2	0	0	91.0	56.7	-	0
CCOc1cc(/C=N/Nc2cccc(C(=O)O)c2)ccc1OC(=O)c1ccccc1	0	0	0	59	64	0
CC(=S)/C=C1\Sc2ccccc2N1C	0	0	0	0	0	0
COc1ccc2cc3cc(C(=O)NCCN4CCc5ccccc5C4)oc3nc2c1	0	0	0	0	-	0
C[C@@H]1CN([C@@H](C)CO)C(=O)Cc2cc(NC(=O)c3ccncc3)ccc2O[C@@H]1CN(C)S(=O)(=O)c1ccc(F)cc1	-	-	-	-	0	-
COCC(=O)Nc1ccc2c(c1)OC[C@@H](C)N(Cc1cccc(F)c1)C[C@@H](C)[C@H](OC)CN(C)C2=O	-	-	-	-	0	-
O=c1[nH]c2ccccc2n2cnnc12	0	-83	0	0	0	0
Cc1cc(NC(=O)C2C3C(=O)N(Cc4ccc(Cl)cc4)C(C(=O)NC(C)(C)C)C34C=CC2(C)O4)no1 (configuration not stated)	0	-55	0	0	-	0
COc1ccc2cc(CN(Cc3ccco3)C(=S)NCC3CCCO3)c(=O)[nH]c2c1 (configuration not stated)	0	0	0	0	0	55
CCc1nn(C(C)C(=O)NC(C)CCc2ccco2)c(=O)c2cc3occc3n12 (configuration not stated)	0	0	0	0	-	129
CC1CCCCN1C(=O)COc1ccccc1F (configuration not stated)	0	0	0	0	0	56.2
COc1ccccc1NS(=O)(=O)c1cccc(NC(=O)Nc2cccc(Cl)c2)c1	51	0	81	0	0	0
CC(C)(C)OC(=O)N1CSC[C@H]1C(=O)NC[C@H](CC(=O)O)c1ccc(Cl)cc1	0	0	0	0	0	82
COc1cc(/C=N/NC(=O)Nc2cccc3nsnc23)cc(OC)c1OC	0	0	0	0	-	0
O=C(COc1ccc(F)cc1)c1ccc2c(c1)CCCC2	0	0	0	0	-	77.7
Cc1cc(C)c(O)c(NC(=S)NC(=O)Cc2ccccc2)c1	0	0	72	0	0	0
CCC(c1nnnn1Cc1ccccc1)N(Cc1ccco1)Cc1cc2cc(OC)ccc2[nH]c1=O (configuration not stated)	0	0	0	0	-	0
CN(C)c1ccc(/C=C/C(=O)c2ccc(O)cc2)cc1	0	-	0	0	0	-
SMILES	TROY NFkB inh	HSF1 inhib	TWEAK-Fn14 inh	EBV LMP1 NFkB	LGR2 inh	HSF-1 act
CCOC(=O)c1c(COc2ccccc2)oc2ccc(O)cc12	-	0	-	-	-	105.0
CCOC(=O)N1CCc2c(sc(NC(=O)CN3CCOCC3)c2C#N)C1	0	0	0	-	0	0
O=C(O)c1cccc(NC(=O)c2cn(-c3ccccc3)nc2-c2ccc(F)cc2)c1	0	0	0	82	0	0
Clc1ccc(-c2cc(CSc3cccc(Cl)c3)on2)cc1	0	0	0	0	-	0
O=C(Nc1ccc2c(c1)OCCO2)c1ccc(Br)s1	0	0	0	0	0	0
CCOC(=O)c1c(NC(=O)C2C3CCC(O3)C2C(=O)O)sc(C)c1-c1ccc(F)cc1 (configuration not stated)	0	0	0	79.8	-	0
N#Cc1c([N+](=O)[O-])cc([N+](=O)[O-])cc1S(=O)(=O)Cc1ccccc1	52	-	0	0	0	-
COc1ccc(C=C(NC(=O)c2ccccc2)C(=O)O)cc1OC	0	-	0	0	0	-
O=C1C=C(c2ccccc2)C(=O)N1Nc1ccccc1	0	0	0	0	-	0
CN(C)c1ccc(CC(=O)N2CCCC(c3cc(C(=O)Nc4ccc5c(c4)OCO5)no3)C2)cc1 (configuration not stated)	0	-	0	-	0	-
Cc1ccc(-c2noc(/C=C/c3ccccc3)n2)cc1	0	0	0	0	-	69.4
CN(C)c1cccc(/C=C(\C#N)c2ccccc2)c1	0	0	0	0	0	63
Cc1ccc(N(C)C(=O)CN(C)S(=O)(=O)c2ccc3c(c2)n(C)c(=O)c(=O)n3C)cc1	0	-91	0	0	0	0
Cc1c(C)n(Cc2ccccc2)c2ccc(C(=O)O)cc12	0	0	0	-	0	0
Cc1ccc(/C=C/c2nnc(-c3ccccc3)o2)cc1	0	0	0	0	-	54.6
C[C@H]1CN([C@@H](C)CO)C(=O)c2cc(NC(=O)C3CC3)ccc2O[C@@H]1CN(C)Cc1ccncc1	-	-	-	-	0	-
CN1C(=O)c2cc(NC(=O)c3ccccc3)ccc2OC[C@H]2O[C@H](CC(=O)NCC3CC3)CC[C@@H]21	-	-	-	-	0	-
O=C1C=CC(O)(c2cc(=O)c3c(O)cc(O)cc3o2)C=C1	0	-90.7	92.2	0	89.3	0
CC(=O)Nc1nc(C)c(-c2csc(Nc3cccc([N+](=O)[O-])c3)n2)s1	0	0	59	50	0	0
CCCNC(=O)C[C@@H]1C[C@@H]2c3cc(NC(=O)Nc4ccc(OC)cc4)ccc3O[C@@H]2[C@H](CO)O1	-	-	-	-	0	-
COC(=O)c1cc(N=CC2=C(O)CC(C)(C)CC2=O)cc(C(=O)OC)c1	0	0	0	0	0	0
Cc1nc2c(ccc3nc(NC(=O)C(c4ccccc4)c4ccccc4)sc32)s1	0	0	75	0	0	0
Cc1nc(/C=C/c2ccccc2)[nH]c(=O)c1-c1ccccc1	0	0	64.1	0	0	0
Cc1nc2c(-c3ccc(Cl)cc3)cnn2c(N)c1-c1ccc(F)cc1	80	-74	95	0	0	0
COc1ccc(S(=O)(=O)Nc2ccc3c(c2)C(=O)N([C@@H](C)CO)C[C@H](C)[C@@H](CN(C)S(C)(=O)=O)O3)cc1	-	-	-	-	0	-
Cc1cccc(C(=O)NCC(=O)OCC(=O)c2cc(C)n(CC3CCCO3)c2C)c1 (configuration not stated)	80	0	59	0	0	0
C[C@]12CC[C@@H]3c4ccc(OS(=O)(=O)O)cc4CC[C@H]3[C@@H]1CCC2=O	0	0	0	66!	0	0
CNC[C@H]1OCCCC[C@@H](C)Oc2ccc(NC(=O)Nc3ccc(C(F)(F)F)cc3)cc2C(=O)N([C@H](C)CO)C[C@@H]1C	-	-	-	-	0	-
COc1ccccc1-c1cc(C(F)(F)F)nc(S(=O)(=O)CCCC(=O)NCc2ccc(F)cc2)n1	84	-80	99	0	0	0
CC(C)(C)c1nnc(NS(=O)(=O)c2cc(Cl)ccc2Cl)s1	0	0	0	0	0	0

Screens (PubChem)
